These results are taken from PubChem BioAssay (EPA / NIEHS).

Some compounds were tested as several samples or in several runs, with calls that do not always agree. Calls of active or inactive are those of the source. How the source made its calls: active means hit-call score of the fitted dose curve at least 0.9, where 1 is the maximum; inactive means score below 0.9.

Holding throughout (details): mRNA level, 48 h; actives raise or lower the signal
Read-out in test [1]: Bcl-2 (BAD) gene, BAD (gene 572)
As to the kind of experiment: LTEA_HepaRG_BAD: Life Technologies and Expression Analysis (LTEA) Assay for Bcl-2 (BAD) gene using HepaRG (AID 2283469). The method in brief:
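Differentiated human HepaRG cells in serum-free induction medium were exposed in duplicate for 48 h to eight concentrations (top 100 uM, half-log steps, 0.5% DMSO). BAD mRNA was quantified by qRT-PCR normalised to ACTB, GAPDH and POLR2A, with bidirectional fitting versus DMSO.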

Read-out in test [2]: Bcl-2 (BAX) gene, BAX (gene 581)
In words: LTEA_HepaRG_BAX: Life Technologies and Expression Analysis (LTEA) Assay for Bcl-2 (BAX) gene using HepaRG (AID 2283470). The method in brief: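 Differentiated HepaRG cells exposed 48 h in serum-free induction medium, eight half-log concentrations from 100 uM, in duplicate, 0.5% DMSO vehicle. BAX mRNA by TaqMan qRT-PCR, normalised to ACTB, GAPDH and POLR2A.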

Read-out in test [3]: adenosine kinase (ADK) gene, ADK (gene 132)
In words: LTEA_HepaRG_ADK: Life Technologies and Expression Analysis (LTEA) Assay for adenosine kinase (ADK) gene using HepaRG (AID 2283471). In short, it runs like this: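 Following 48 h exposure of HepaRG cells in 0.5% DMSO (top concentration 100 uM, duplicate wells), ADK mRNA induction or suppression was measured by qRT-PCR, normalised to ACTB/GAPDH/POLR2A, and fitted bidirectionally relative to vehicle.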

Read-out in test [4]: Alpha-fetoprotein (AFP) gene, AFP (gene 174)
In words: LTEA_HepaRG_AFP: Life Technologies and Expression Analysis (LTEA) Assay for Alpha-fetoprotein (AFP) gene using HepaRG (AID 2283472). The method in brief:
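Differentiated human HepaRG cells exposed 48 h in serum-free induction medium, 8-point half-log series from 100 uM in 0.5% DMSO, duplicate. AFP mRNA by qRT-PCR, normalized to ACTB, GAPDH, POLR2A; bidirectional fit vs DMSO.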

Read-out in another test: BCL2L11 (gene 10018)
As to the kind of experiment: LTEA_HepaRG_BCL2L11: Life Technologies and Expression Analysis (LTEA) Assay for Bcl-2 (BCL2L11) gene using HepaRG (AID 2283473). In short, it runs like this: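 BCL2L11 transcript levels are measured by Fluidigm qRT-PCR, normalized to three housekeeping genes. HepaRG cultures were plated 48 h, then treated 48 h with test chemical (top 100 uM, half-log, 0.5% DMSO vehicle); curves were fitted bidirectionally against DMSO.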

Read-out in test [5]: Apolipoprotein A-V (APOA5) gene, APOA5 (gene 116519)
In words: LTEA_HepaRG_APOA5: Life Technologies and Expression Analysis (LTEA) Assay for Apolipoprotein A-V (APOA5) gene using HepaRG (AID 2283474). The method in brief:
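APOA5 transcript levels were quantified by qRT-PCR, normalized to three housekeeping genes, after 48 h chemical treatment of HepaRG cells (8 points, 100 uM maximum, half-log steps, 0.5% DMSO). Curves fitted in both directions against vehicle.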

Read-out in test [6]: Apoptosis regulator Bcl-2 (Homo sapiens) (UniProt P10415)
As to the kind of experiment: LTEA_HepaRG_BCL2: Life Technologies and Expression Analysis (LTEA) Assay for Bcl-2 gene using HepaRG (AID 2283475). The method in brief:
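Differentiated human HepaRG cells in serum-free induction medium exposed 48 h, in duplicate, to 8-point half-log series from 100 uM in 0.5% DMSO. BCL2 mRNA by qRT-PCR (TaqMan/Fluidigm), normalized to ACTB, GAPDH, POLR2A; bidirectional fit against DMSO.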

Read-out in test [7]: Bcl-2 (BID) gene, BID (gene 637)
In words: LTEA_HepaRG_BID: Life Technologies and Expression Analysis (LTEA) Assay for Bcl-2 (BID) gene using HepaRG (AID 2283476). In short, it runs like this:
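Gene expression by qRT-PCR in HepaRG cells after 48 h exposure, duplicate wells, eight half-log concentrations topping at 100 uM in 0.5% DMSO. Normalized to ACTB, GAPDH, POLR2A; bidirectional fitting relative to DMSO.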

Read-out in the next test: Caspase-3 (Homo sapiens) (UniProt P42574)
As to the kind of experiment: LTEA_HepaRG_CASP3: Life Technologies and Expression Analysis (LTEA) Assay for cysteine-aspartic acid protease (CASP3) using HepaRG (AID 2283477). The method in brief:
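Expression of CASP3 was quantified by TaqMan qRT-PCR against three housekeeping genes (ACTB, GAPDH, POLR2A), bidirectionally versus 0.5% DMSO. HepaRG cultures received compounds in duplicate, top 100 uM with half-log steps, for 48 h in serum-free induction medium.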

Read-out in test [8]: Cytochrome P450 (CYP24A1), CYP24A1 (gene 1591)
In words: LTEA_HepaRG_CYP24A1: Life Technologies and Expression Analysis (LTEA) Assay for Cytochrome P450 (CYP24A1) using HepaRG (AID 2283478). In short, it runs like this: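 mRNA of CYP24A1 quantified by TaqMan qRT-PCR (ACTB/GAPDH/POLR2A normalization) after 48 h chemical exposure of HepaRG cells, top concentration 100 uM, half-log steps, 0.5% DMSO vehicle, duplicates. Curves fitted bidirectionally against DMSO baseline.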

Read-out in test [9]: Cytochrome P450 (CYP1A2), CYP1A2 (gene 1544)
In words: LTEA_HepaRG_CYP1A2: Life Technologies and Expression Analysis (LTEA) Assay for Cytochrome P450 (CYP1A2) using HepaRG (AID 2283479). The method in brief:
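CYP1A2 transcript measured by TaqMan qRT-PCR against three housekeeping genes after 48-hour chemical exposure of HepaRG cells. Eight-point half-log series topping at 100 uM in 0.5% DMSO, duplicates; gain or loss fitted relative to vehicle.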

Read-out in test [10]: cysteine-aspartic acid protease (CASP8), CASP8 (gene 841)
In words: LTEA_HepaRG_CASP8: Life Technologies and Expression Analysis (LTEA) Assay for cysteine-aspartic acid protease (CASP8) using HepaRG (AID 2283480). In short, it runs like this: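 Differentiated human HepaRG cells, plated 48 h then switched to serum-free induction medium, were exposed in duplicate for 48 h to 8 half-log concentrations up to 100 uM in 0.5% DMSO. CASP8 mRNA was quantified by qRT-PCR, normalized to ACTB/GAPDH/POLR2A.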

Read-out in test [11]: Cytochrome P450 (CYP2B6), CYP2B6 (gene 1555)
As to the kind of experiment: LTEA_HepaRG_CYP2B6: Life Technologies and Expression Analysis (LTEA) Assay for Cytochrome P450 (CYP2B6) using HepaRG (AID 2283481). In short, it runs like this: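 CYP2B6 transcript level quantified by qRT-PCR against three housekeeping genes, fitted bidirectionally relative to DMSO. HepaRG cultures received chemicals for 48 h, 8-point half-log series from 100 uM in 0.5% DMSO, duplicate wells, serum-free induction medium.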

Read-out in test [12]: Cytochrome P450 2C19 (Homo sapiens) (UniProt P33261)
In words: LTEA_HepaRG_CYP2C19: Life Technologies and Expression Analysis (LTEA) Assay for CYP2C19 using HepaRG (AID 2283482). In short, it runs like this:
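CYP2C19 transcript levels by qRT-PCR, normalized to three housekeeping genes, in HepaRG cells after 48 h chemical exposure. Eight-point half-log series topping at 100 uM, 0.5% DMSO vehicle. Increases and decreases both fitted against DMSO.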

Read-out in another test: CYP2C8 (gene 1558)
As to the kind of experiment: LTEA_HepaRG_CYP2C8: Life Technologies and Expression Analysis (LTEA) Assay for CYP2C8 using HepaRG (AID 2283483). In short, it runs like this:
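Differentiated human HepaRG cells were exposed for 48 h in serum-free induction medium to eight half-log concentrations up to 100 uM in 0.5% DMSO, in duplicate. CYP2C8 mRNA was measured by TaqMan qRT-PCR, normalized to ACTB, GAPDH and POLR2A, and fitted bidirectionally against DMSO.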

Read-out in the next test: CYP2C9 (gene 1559)
In words: LTEA_HepaRG_CYP2C9: Life Technologies and Expression Analysis (LTEA) Assay for CYP2C9 using HepaRG (AID 2283484). In short, it runs like this:
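Differentiated human HepaRG cells were exposed 48 h in serum-free induction medium to eight half-log concentrations up to 100 uM in 0.5% DMSO. CYP2C9 mRNA was measured by qRT-PCR, normalized to ACTB, GAPDH and POLR2A, and fitted bidirectionally against DMSO.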

Read-out in a further test: CYP2E1 (gene 1571)
In words: LTEA_HepaRG_CYP2E1: Life Technologies and Expression Analysis (LTEA) Assay for CYP2E1 using HepaRG (AID 2283485). The method in brief: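 HepaRG cells, plated 48 h, then exposed 48 h in serum-free induction medium to eight half-log concentrations from 100 uM in 0.5% DMSO, duplicate. CYP2E1 mRNA by qRT-PCR, normalized to ACTB/GAPDH/POLR2A; bidirectional fit versus DMSO.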

Read-out in another test: CYP4A11 (gene 1579)
In words: LTEA_HepaRG_CYP4A11: Life Technologies and Expression Analysis (LTEA) Assay for CYP4A11 using HepaRG (AID 2283486). The method in brief:
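Readout is CYP4A11 transcript level by qRT-PCR, normalized to three housekeeping genes and fitted bidirectionally against 0.5% DMSO. Human HepaRG cells were treated 48 h, in duplicate, with an 8-point half-log series topping at 100 uM.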

Read-out in test [13]: Cytochrome P450 3A4 (Homo sapiens) (UniProt P08684)
In words: LTEA_HepaRG_CYP3A4: Life Technologies and Expression Analysis (LTEA) Assay for CYP3A4 using HepaRG (AID 2283487). The method in brief:
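In a human hepatic line (HepaRG), duplicate wells were treated 48 h with up to 100 uM chemical in half-log dilutions. Endpoint: CYP3A4 mRNA induction or loss relative to 0.5% DMSO vehicle, by qRT-PCR.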

Cytochrome P450 3A4 (Homo sapiens), sequence (P08684 whole entry, looked up): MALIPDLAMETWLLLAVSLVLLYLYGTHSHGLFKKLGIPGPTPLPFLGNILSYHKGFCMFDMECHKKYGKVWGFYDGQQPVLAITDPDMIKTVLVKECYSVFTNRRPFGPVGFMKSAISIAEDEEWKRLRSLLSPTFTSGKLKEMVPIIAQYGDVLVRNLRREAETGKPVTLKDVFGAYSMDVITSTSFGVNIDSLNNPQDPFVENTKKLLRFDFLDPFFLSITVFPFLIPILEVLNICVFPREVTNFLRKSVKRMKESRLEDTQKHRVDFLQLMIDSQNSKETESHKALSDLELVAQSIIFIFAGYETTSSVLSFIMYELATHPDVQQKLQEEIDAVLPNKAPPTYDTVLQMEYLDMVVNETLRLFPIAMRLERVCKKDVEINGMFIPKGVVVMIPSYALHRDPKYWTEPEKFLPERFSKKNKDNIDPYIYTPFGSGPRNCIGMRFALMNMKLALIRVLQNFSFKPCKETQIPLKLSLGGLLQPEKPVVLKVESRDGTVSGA
Caspase-3 (Homo sapiens), sequence (P42574 whole entry, looked up): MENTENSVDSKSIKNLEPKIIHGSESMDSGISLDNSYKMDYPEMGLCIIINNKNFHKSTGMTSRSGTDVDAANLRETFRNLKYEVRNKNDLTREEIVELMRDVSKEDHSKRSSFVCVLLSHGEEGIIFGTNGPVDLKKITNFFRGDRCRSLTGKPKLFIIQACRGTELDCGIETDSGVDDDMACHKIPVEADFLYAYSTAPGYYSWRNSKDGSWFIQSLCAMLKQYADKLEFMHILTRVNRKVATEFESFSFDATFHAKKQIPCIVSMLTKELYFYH
Apoptosis regulator Bcl-2 (Homo sapiens), sequence (P10415 whole entry, looked up): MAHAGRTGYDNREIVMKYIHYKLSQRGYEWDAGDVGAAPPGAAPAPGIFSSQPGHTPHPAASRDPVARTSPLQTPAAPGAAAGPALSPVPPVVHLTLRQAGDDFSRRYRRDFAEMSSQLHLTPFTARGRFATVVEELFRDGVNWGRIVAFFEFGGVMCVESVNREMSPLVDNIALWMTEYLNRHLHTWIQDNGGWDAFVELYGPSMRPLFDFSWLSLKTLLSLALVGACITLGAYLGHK
Cytochrome P450 2C19 (Homo sapiens), sequence (P33261 whole entry, looked up): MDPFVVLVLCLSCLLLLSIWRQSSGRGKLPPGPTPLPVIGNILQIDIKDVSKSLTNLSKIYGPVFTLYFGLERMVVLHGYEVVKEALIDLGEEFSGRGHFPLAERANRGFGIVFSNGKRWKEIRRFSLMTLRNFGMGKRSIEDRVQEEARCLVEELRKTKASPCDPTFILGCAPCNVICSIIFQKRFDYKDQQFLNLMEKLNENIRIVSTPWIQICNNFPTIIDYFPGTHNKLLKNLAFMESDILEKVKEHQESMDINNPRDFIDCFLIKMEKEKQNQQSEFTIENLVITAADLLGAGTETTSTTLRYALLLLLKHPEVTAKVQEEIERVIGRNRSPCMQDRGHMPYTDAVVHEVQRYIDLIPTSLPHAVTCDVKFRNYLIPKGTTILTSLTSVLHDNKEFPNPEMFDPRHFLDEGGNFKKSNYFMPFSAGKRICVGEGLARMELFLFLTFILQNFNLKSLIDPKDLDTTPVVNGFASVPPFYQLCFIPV

For `CN(C)NC(=O)CCC(=O)O`, the call (in [1]; in [2]; in [3]; in test [4]; with BCL2L11 (gene 10018); in [5]) was inactive. The call (in test [6]; in test [7]; with Caspase-3 (Homo sapiens); in [8]; in [9]; in test [10]) was inactive. Besides, the result (in test [11]; in test [12]; with CYP2C8 (gene 1558); with CYP2C9 (gene 1559); in the test with CYP2E1 (gene 1571); with CYP4A11 (gene 1579)) was inactive. The compound was classed as inactive in [13].

On to `CC1=NNC(=O)N(/N=C/c2cccnc2)C1`, for which the call (in test [1]; in test [3]; in [4]; in the test with BCL2L11 (gene 10018); in test [5]; in test [6]) was inactive. Also, the compound was called inactive (in test [7]; in the test with Caspase-3 (Homo sapiens); in test [8]; in [10]; in [11]; in [12]). Moreover, the call (in the test with CYP2C8 (gene 1558); in the test with CYP2C9 (gene 1559); in the test with CYP2E1 (gene 1571); with CYP4A11 (gene 1579); in [13]) was inactive. Besides, in test [9], the AC50 was 6.84 µM (active).

Regarding `CN(C)[C@@H]1C(=O)C(C(N)=O)=C(O)[C@@]2(O)C(=O)C3=C(O)c4c(O)cccc4[C@@](C)(O)[C@H]3[C@H](O)[C@@H]12`, the compound was called inactive (in test [1]; in test [2]; in [4]; in the test with BCL2L11 (gene 10018); in [5]; in [6]). Moreover, the compound was classed as inactive (in test [7]; in the test with Caspase-3 (Homo sapiens); in test [8]; in test [9]; in [10]; in [11]). Also, the compound was called inactive (in test [12]; with CYP2C8 (gene 1558); in the test with CYP2C9 (gene 1559); with CYP2E1 (gene 1571); in the test with CYP4A11 (gene 1579); in [13]). Moreover, the AC50 in test [11] was 10 µM (active); with CYP2E1 (gene 1571) it was 50 µM (active); with CYP4A11 (gene 1579), 38.6 µM (active).
